# In PubChem BioAssay (NCATS):
# Inconclusive results are not listed. Calls of active or inactive are those of the source. Calls come from the whole dose curve; as a rule, active = well fitted cell-killing curve with a large enough effect; inconclusive = small, poorly fitted or top-dose-only effect, or effect the other way; inactive = no such curve, though single readings can be large or run the other way.
# Assay: Quantitative High-Throughput drug screen in 47 multiple myeloma cell lines against the NCATS MIPE library collection: JJN3_DSMZ cell viability assay (AID 1918966; note: nearly all actives have a fitted effect of over 50% in size)
# Conditions: JJN3 myeloma cells viability, CellTiter-Glo ATP, 48 h; series mostly up to 45.8 µM
# Text: PI: Beverly A. Mock Ph.D.
# Laboratory of Cancer Biology and Genetics,
# Center for Cancer Research, National Cancer Institute,
# National Institute of Health, Bethesda, Maryland
# Drug resistance and disease progression are common in multiple myeloma (MM) patients, underscoring the need for new therapeutic combinations. […] We hypothesized that effective combinations would reduce MYC expression and enhance p16 activity. […] These preclinical data identify potentially useful drug combinations for evaluation in drug-resistant MM and reveal potential mechanisms of combined drug sensitivity.
# Described herein is the primary MIPE qHTS used to cherrypick compounds. Validated compounds were then further tested for potential synergistic activiy.
# [1] Peat TJ, Gaikwad SM, Dubois W, Gyabaah-Kessie N, Zhang S, Gorjifard S, Phyo Z, Andres M, Hughitt VK, Simpson RM, Miller MA, Girvin AT, Taylor A, Williams D, D'Antonio N, Zhang Y, Rajagopalan A, Flietner E, Wilson K, Zhang X, Shinn P, Klumpp-Thomas C, McKnight C, Itkin Z, Chen L, Kazandijian D, Zhang J, Michalowski AM, Simmons JK, Keats J, Thomas CJ, Mock BA. Drug combinations identified by high-throughput screening promote cell cycle transition and upregulate Smad pathways in myeloma. Cancer Lett. 2023 Aug 1;568:216284. doi: 10.1016/j.canlet.2023.216284. Epub 2023 Jun 24. PMID: 37356470; PMCID: PMC10408729.
# SEQUENCE No. (e.g., 1, 2, 3, etc.); […] (e.g., Cells, Incubation, Reagent, etc.); VALUE and DESCRIPTION.
# 1; Cells; 5 uL; white, solid bottom 1536-well Greiner assay plate.
# 2; Compounds; 23 nL; Kalypsis pin tool (Wako USA) equipped with a 1536-well pin head to transfer to the assay plates.
# 3; Incubation; 48 hours; 37C incubation.
# 4; Reagent;5uL; CellTiter Glo (Promega).
# 5; Detector; 425V; Luminescence; Viewlux PerkinElmer.
# NOTES (numbers refer to Sequence numbers above)
# 1. The cell-based screening methods employed in this study were like those previously published. Briefly, the corresponding myeloma cell lines were screened in 1,536-well plates with 500 cells, 5-uL per well for inhibition of cell viability (assessed by measuring ATP levels with CellTiterGlo).
# 2. NCATS MIPE 4.0 library of approved and investigational drugs were added using the Kalypsis pin tool. Wells treated with DMSO only for 100% viability and media only wells for 0% viability were used as controls.
# 3. The assay plates were covered and incubated for 48 hours in a 37C, 5% CO2 incubator with controlled humidity.
# 4. After 48 hours, CellTilter-GloTM luminescent substrate mix (Promega) reagent was added to the assay plate and plates we incubated for 5 min at room temperature.
# 5. Signal was measured as median relative luminescence units on a ViewLux (PerkinElmer) multiplate reader.
# [1] Heske CM, Davis MI, Baumgart JT, Wilson K, Gormally MV, Chen L, Zhang X, Ceribelli M, Duveau DY, Guha R, Ferrer M, Arnaldez FI, Ji J, Tran HL, Zhang Y, Mendoza A, Helman LJ, Thomas CJ. Matrix Screen Identifies Synergistic Combination of PARP Inhibitors and Nicotinamide Phosphoribosyltransferase (NAMPT) Inhibitors in Ewing Sarcoma. Clin Cancer Res. 2017 Dec 1;23(23):7301-7311. doi: 10.1158/1078-0432.CCR-17-1121. Epub 2017 Sep 12. PMID: 28899971; PMCID: PMC6636827.
# Potency is the fitted concentration of half-maximal effect.
row,SMILES,Potency
1,COc1cc2ncnc(Nc3cccc(Cl)c3)c2cc1OC,33.2 µM (active)
2,CCCCS(=N)(=O)CCC(N)C(=O)O (stereo not given),inactive
3,CCCOc1ccc(C(=O)OCCN(CC)CC)cc1N,inactive
4,CCOC(=O)c1ccc(OC(=O)CCCCCN=C(N)N)cc1,inactive
5,COc1cc([C@@H]2c3cc4c(cc3[C@H](O)[C@H]3COC(=O)[C@H]23)OCO4)cc(OC)c1OC,inactive
6,COc1ccc(C(=O)CC(=O)c2ccc(C(C)(C)C)cc2)cc1,0.935 µM (active)
7,C[C@@H](CN1CC(=O)NC(=O)C1)N1CC(=O)NC(=O)C1,inactive
8,Nc1nc(N)nc(-c2cc(Cl)ccc2Cl)n1,inactive
9,O=C(O)CSCC(=O)NC1CCSC1=O (stereo not given),inactive
10,CCCCCCNC(=O)n1cc(F)c(=O)[nH]c1=O,23.5 µM (active)
11,CCOc1cc(N)c(Cl)cc1C(=O)NCC1CN(Cc2ccc(F)cc2)CCO1 (stereo not given),inactive
12,Nc1nc(F)nc2c1ncn2[C@@H]1O[C@H](CO)[C@@H](O)[C@@H]1O,0.235 µM (active)
13,COc1cc2c(Nc3ccc(Br)cc3F)ncnc2cc1OCC1CCN(C)CC1,18.7 µM (active)
14,CC(C)OC(=O)OCOP(=O)(CO[C@H](C)Cn1cnc2c(N)ncnc21)OCOC(=O)OC(C)C,18.7 µM (active)
15,CC(C)(C)C(=O)OCOP(=O)(COCCn1cnc2c(N)ncnc21)OCOC(=O)C(C)(C)C,0.526 µM (active)
16,CC(N)C12CC3CC(CC(C3)C1)C2 (stereo not given),inactive
17,Cc1ccnc2c1NC(=O)c1cccnc1N2C1CC1,inactive
18,CN1CCN(c2c(F)cc3c(=O)c(C(=O)O)cn4c3c2OCN4C)CC1,inactive
19,CC1=CC(=O)c2ccccc2C1=O,13.2 µM (active)
20,Oc1c(Cl)cc(Cl)c2cccnc12,8.33 µM (active)

row,SMILES,Potency
1,CC(C)(C#N)c1cc(Cn2cncn2)cc(C(C)(C)C#N)c1,2.35 µM (active)
2,CN1CCCC(n2nc(Cc3ccc(Cl)cc3)c3ccccc3c2=O)CC1 (stereo not given),2.96 µM (active)
3,CNC(=O)c1cc(Oc2ccc(NC(=O)Nc3ccc(Cl)c(C(F)(F)F)c3)cc2)ccn1,23.5 µM (active)
4,CC(C)(Sc1cc(C(C)(C)C)c(O)c(C(C)(C)C)c1)Sc1cc(C(C)(C)C)c(O)c(C(C)(C)C)c1,inactive
5,CCC(=O)O[C@]1(C(=O)SCF)[C@H](C)C[C@H]2[C@@H]3C[C@H](F)C4=CC(=O)C=C[C@]4(C)[C@@]3(F)[C@@H](O)C[C@@]21C,inactive
6,CN(C)c1ccc(C(=C2C=CC(=[N+](C)C)C=C2)c2ccc(N(C)C)cc2)cc1,0.0187 µM (active)
7,Cc1cccc(N(C)C(=S)Oc2ccc3ccccc3c2)c1,inactive
8,CN(C)CCc1c[nH]c2ccc(CS(=O)(=O)N3CCCC3)cc12,inactive
9,C1CCC(C(CC2CCCCN2)C2CCCCC2)CC1 (stereo not given),20.9 µM (active)
10,NC1(c2ccc(-c3nc4ccn5c(=O)[nH]nc5c4cc3-c3ccccc3)cc2)CCC1,5.26 µM (active)
11,CNS(=O)(=O)CCc1ccc2[nH]cc(C3CCN(C)CC3)c2c1,0.0418 µM (active)
12,COc1ccc2c(c1)c(CC(=O)OCC(=O)O)c(C)n2C(=O)c1ccc(Cl)cc1,inactive
13,Nc1nc(=S)c2[nH]cnc2[nH]1,4.69 µM (active)
14,COc1ccc2cc3[n+](cc2c1OC)CCc1cc2c(cc1-3)OCO2,11.8 µM (active)
15,CO[C@@]12[C@H](COC(N)=O)C3=C(C(=O)C(C)=C(N)C3=O)N1C[C@@H]1N[C@@H]12,26.4 µM (active)
16,COc1c(N2CCNC(C)C2)c(F)cc2c(=O)c(C(=O)O)cn(C3CC3)c12 (stereo not given),inactive
17,CNNCc1ccc(C(=O)NC(C)C)cc1,inactive
18,COc1cc2nc(N3CCCN(C)CC3)nc(NC3CCN(Cc4ccccc4)CC3)c2cc1OC,16.6 µM (active)
19,COc1cc(NCc2ccc3nc(N)nc(N)c3c2C)cc(OC)c1OC,3.72 µM (active)
20,Nc1[nH]c(=O)ncc1F,inactive
